High-throughput results: PubChem, Broad Institute
esBAF inh: blocks esBAF chromatin remodeling in mouse ES cells; Bmi1-luciferase knock-in reporter, 24 h; 100% = twice the neutral-well signal; reporter increase, % at 12.5 µM; actives 2% (n = 350,000); in the data active means activation above about 40%; inconclusive means no clear call, values can overlap the other calls;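 further: 0% = median of the plate's neutral control wells and 100% = double that signal; a rise in the Bmi1 reporter signal indicates esBAF inhibition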
MITF act: MITF TRPM1 promoter activation in melanoma cells; SK-MEL-5 TRPM1-promoter luciferase, 24 h; % of positive control, neutral wells = 0; activation, % at 12.5 µM; actives 0.75% (n = 300,000);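 active means mean activation of at least 80% with every replicate also reaching 80%; inconclusive means mean reaches 80% but some replicate falls short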;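 further: 0% = neutral control wells and 100% = parthenolide positive control wells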
Wnt act: Wnt/beta-catenin pathway activation | Wnt/beta-catenin reporter cell assay, activator, plate reader | activation, % at 9.35 µM | actives 1.2% (n = 300,000) | AID 743398; in the data active means activation above about 30%, passing the limit was not always enough; inconclusive means no clear call, values can overlap the other calls;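 further: 0% = neutral control wells and 100% = positive control wells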
HSF-1 act: increases HSF-1 driven luciferase reporter signal; NIH3T3-HGL HSF-1 luciferase reporter, MG132, 8 h; 100% = twice DMSO control signal; activation, % at 9 µM; actives 1.7% (n = 300,000); AID 504408;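 active means mean replicate activation of at least 50% with a set share of replicates each reaching 50%; inconclusive means only one of those two conditions met; inactive means mean below 50% and too few replicates reaching it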;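 further: 0% = median of the neutral control wells and 100% = twice that signal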
HSF1 inhib: HSF1 inhibition. NIH3T3-HGL HSE-luciferase, MG132-induced, luminescence 8 h; active compounds read low. activity change, negative = inhibition, % at 7.5 µM (by protocol). actives 0.77% (n = 300,000);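 active means more than half of replicate wells show activity change below -50%, luminescence cut by over half; inconclusive means some wells, but at most half, below -50%; inactive means no replicate well below -50%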;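 further: luciferase reports HSF-1 transcriptional activity via heat shock element; 0% = median of DMSO wells and -100% = zero luminescence signal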
Starred values were filed as active, the others as inactive; ? = inconclusive; · = no result given. Shown are actives, neighbours in structure and some others; about 3.8% of the full set was active somewhere.

SMILES | esBAF inh | MITF act | Wnt act | HSF-1 act | HSF1 inhib
Cc1ccc(O)c(NC(=O)c2cc(-c3ccccc3)on2)c1 | 76* | 60 | -5 | 96* | 65
CCCC(=O)n1nc(-c2cccnc2)nc1NCc1cccs1 | · | 8 | 1 | -3 | -2
COC(=O)c1c(C)[nH]c(C(=O)/C=C/c2ccccc2)c1C | · | 76 | · | 59* | 27
Cc1ccc2oc(-c3cccc(NC(=S)NC(=O)c4cccs4)c3)nc2c1 | · | 12 | 22 | 2 | 9
CC(C)NC(=S)N1CCN(S(=O)(=O)c2cccc(C(F)(F)F)c2)CC1 | · | -3 | · | -14 | -19
CC(C)C#Cc1cnc2c(c1)C(=O)N([C@H](C)CO)C[C@@H](C)[C@H](CN(C)Cc1ccccn1)O2 | 5 | · | · | · | ·
O=C(NCCc1cccs1)C1CC(c2cccc(F)c2)=NO1 (stereo not drawn) | -1 | 2 | -3 | -20 | 2
O=C(NC(=S)Nc1cnc2ccccc2c1)c1ccccc1 | · | 55 | 53* | 40 | 9
N#Cc1ccccc1NC(=O)c1ccc(-c2ccccc2Cl)o1 | 50* | ? | -3 | 12 | 14
CCCc1cn(CC[C@@H]2CC[C@@H](NC(=O)Nc3ccccc3F)[C@H](CO)O2)nn1 | -7 | · | · | · | ·
O=C(Nc1ccsc1C(=O)O)c1ccc(Cl)cc1 | 61* | 15 | 15 | 36 | 13
Cc1ccc2nc(NC(=O)CSCC(=O)OCC(=O)c3ccccc3)sc2c1 | -39 | -54 | -5 | -74 | -67*
CC1CCC(NC(=O)CCC(=O)N2CC(C)Oc3ccccc32)CC1 (stereo not drawn) | 55* | 62 | 11 | 0 | 1
C/C(=N\NC(=O)c1ccc(Cl)cc1)c1cccs1 | -9 | 46 | 26 | 34 | 14
CCCNC(=O)Nc1ccc2c(c1)C(=O)N(C)C[C@@H](OC)[C@H](C)CN(Cc1ccc(-c3ccccn3)cc1)[C@@H](C)CO2 | 4 | · | · | · | ·
Cn1c(NCc2cccs2)nc2ccccc21 | 50* | 32 | · | 20 | 3
CCOC(=O)/C(=C/c1ccc(OC(F)F)cc1)C1=Nn2c(nnc2-c2ccc(Cl)cc2)SC1 | -81 | -95 | -9 | · | ·
O=C(N[C@@H]1CC[C@@H](CCNS(=O)(=O)c2ccc(Cl)cc2)O[C@H]1CO)c1cnccn1 | -4 | · | · | · | ·
COCCn1c(C(F)(F)F)ccc(NC(=O)c2ccccc2)c1=O | 28 | 65 | 17 | 46 | 24
CSc1nnc(NC(=O)c2nc(S(=O)(=O)Cc3cccc(C)c3)ncc2Cl)s1 | -25 | -81 | -10 | -63 | ?
N/C(=N\OC(=O)/C=C/c1ccccc1)c1ccccn1 | -59 | 49 | 28 | 13 | 4
CCCOc1ccc(N2CC(C(=O)NC(C)C)CC2=O)cc1 (stereo not drawn) | -5 | · | -3 | -69 | -60*
CCOC(=O)c1cnn2c(C)cc(-c3ccc(F)cc3)nc12 | 12 | 91* | · | ? | 24
CC[n+]1c(/C=C/c2ccc(N(C)C)cc2)ccc2ccccc21 | · | -88 | · | 8 | 3
COc1ccc(-c2csc(C(O)c3cccc(OC)c3)n2)cc1 (stereo not drawn) | 11 | · | 2 | · | ·
SMILES | esBAF inh | MITF act | Wnt act | HSF-1 act | HSF1 inhib
Cc1ccc(S(=O)(=O)NCC[C@H]2CC[C@H](NC(=O)Nc3ccccc3F)[C@@H](CO)O2)cc1 | -1 | · | · | · | ·
CCOC(=O)c1sc(N/N=C/c2cccc(C)c2)nc1C | 58* | 99* | 18 | 10 | 17
CCC(C)C(=O)Nc1nnc(-c2cccs2)s1 (stereo not drawn) | ? | · | 34* | · | ·
O=C(Nc1nc2ccccc2[nH]1)c1ccc(F)cc1 | -51 | 6 | 9 | 9 | 11
CC(C)OC(=O)/C(=C\c1ccc2c(c1)c1ccccc1n2C)NC(=O)c1ccccc1 | 76* | 48 | · | 4 | 9
CC(C)c1ccc(C(=O)NCc2ccc(Cl)cc2)cc1 | · | 52 | · | 57* | 25
CCCOC1CCCN(C(=O)c2cc(COc3ccc(-n4cncn4)cc3)on2)C1 (stereo not drawn) | · | 19 | 9 | 60* | 32
Cc1ccc(C)c2[nH]c(=O)c(CCNC(=O)Cc3cccs3)cc12 | 0 | · | 0 | 11 | 8
c1ccc(-n2nnnc2-n2nnc3ccccc32)cc1 | -3 | -8 | 0 | -6 | -2
COc1ccc(/C=C/c2nc(-c3ccccc3O)n[nH]2)cc1 | · | 43 | 38* | 7 | -12
CS/C(N)=N/N=C/c1cc(C)ccc1O | · | ? | 88* | 140* | 86
C[C@@H]1CN([C@@H](C)CO)S(=O)(=O)c2ccc(-c3ccncc3)cc2O[C@H]1CN(C)C | 0 | · | · | · | ·
Cc1ccc(S(=O)(=O)N(C)C[C@H]2Oc3ccc(NC(=O)Cc4cn(C)c5ccccc45)cc3CC(=O)N([C@H](C)CO)C[C@H]2C)cc1 | 9 | · | · | · | ·
Cc1ccc(NC(=O)/C=C/c2cccs2)c([N+](=O)[O-])c1 | 11 | · | 30 | 63* | 36
COc1ccc(NC2CC(=O)N(C(C)C)C2=O)cc1 (stereo not drawn) | 60* | 69 | -2 | · | ·
NNC(=O)c1ccc(CSc2cccc3cccnc23)cc1 | 3 | 5 | 4 | 20 | 3
Cn1ccc(C(=O)N/N=C/c2cccnc2)n1 | 1 | 0 | 2 | 11 | 17
CCCc1cc(C(=O)Nc2cc(C)ccc2O)no1 | 57* | 71 | -11 | 120* | 97
COc1cccc(NC(=O)Nc2ccc3c(c2)C(=O)N(C)[C@H]2CC[C@H](CC(=O)NCCc4ccccc4)O[C@@H]2CO3)c1 | 4 | · | · | · | ·
COc1ccc(-c2noc(C3CCCN(C(=O)Nc4ccccc4)C3)n2)cc1 (stereo not drawn) | 59* | 4 | -1 | 13 | 2
CC1(C)C(=O)Nc2ccccc2N1C(=O)Cn1ncc(Cl)c(Cl)c1=O | · | 0 | -2 | 54* | 29
O=C(Oc1ccc(-c2cnc3ccccc3n2)cc1)c1ccc(Br)o1 | 12 | 58 | 34* | 36 | 16
C[C@@H]1CCCCO[C@H](CN(C)C(=O)NC2CCCCC2)[C@H](C)CN([C@H](C)CO)C(=O)c2cc(NC(=O)c3ccccc3)ccc2O1 | -3 | · | · | · | ·
COc1cc2ccccc2cc1C(=O)Nc1ccc(Cc2ccncc2)cc1 | -4 | 0 | · | 9 | -1
COc1ccc(CN(C(=O)c2cc3ccccc3oc2=O)C2CCS(=O)(=O)C2)cc1 (stereo not drawn) | · | · | 22 | 4 | 5
COC(=O)c1ccc2c(=O)n(Cc3ccco3)c(SCC(=O)Nc3ccc(C)c(Cl)c3)nc2c1 | 1 | -13 | · | -1 | -3
CCCNC(=O)C[C@@H]1CC[C@H]2[C@H](COc3ccc(NC(=O)NCC)cc3C(=O)N2C)O1 | -1 | · | · | · | ·
CNC[C@H]1Oc2cc(-c3ccncc3)ccc2S(=O)(=O)N([C@H](C)CO)C[C@@H]1C | -3 | · | · | · | ·
N#Cc1cc(O)c(-n2nnc3ccccc32)cc1C#N | 8 | -8 | -1 | -4 | 3
